TIM10 inh: growth inhibitors of TIM10 yeast strain; S. cerevisiae TIM10 strain growth, BacTiter-Glo luminescence, 24 h; inhibition, % at 10 µM; 330,000 tested, 1.4% active; AID 463195;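 active = inhibition of 40% or more at the single tested concentration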;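 also: wild-type TIM10 isogenic control strain grown at permissive 25 °C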
tim23-1 inh: growth inhibitors of tim23-1 mutant yeast | S. cerevisiae tim23-1 growth, BacTiter-Glo luminescence, 24 h | inhibition, % at 20 µM | 330,000 tested, 1.3% active;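 active = growth inhibition of the mutant yeast at or above 50%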;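 also: temperature-sensitive mutant grown at 25 °C; plate controls were DMSO-treated mutant yeast for no effect and medium wells lacking yeast for full effect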
tim10-1 inh: tim10-1 yeast growth inhibition; S. cerevisiae tim10-1 ts strain growth, BacTiter-Glo, 24 h; inhibition, % at 20 µM; 330,000 tested, 2.2% active; AID 463190;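 active = inhibition of at least 40%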;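 also: mutant grown at 25 °C; 0% = DMSO wells with yeast and 100% = wells holding no yeast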
SKKanGAS inh: SKKanGAS growth inhibition; S. pyogenes SKKanGAS, kanamycin growth, BacTiter-Glo, 6 h; inhibition, % at 7.5 µM; 300,000 tested, 1.3% active;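 active = mean replicate score, as percent of positive control median, at least 50; inconclusive = mean below 50 but one replicate at or above 50; inactive = mean and every replicate below 50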;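 also: strain carries kanamycin resistance gene driven by streptokinase promoter and grows in 40 µg/ml kanamycin; loss of luminescence reflects streptokinase promoter inhibition or plain growth inhibition; 0% = median of DMSO wells and 100% = positive control at its reference dose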
PfHsp90 yeast 2: reduces growth (ATP signal) of yeast expressing P. falciparum Hsp90; S. cerevisiae expressing PfHsp90, BacTiter-Glo ATP, 48 h; yeast lacking PDR1 and PDR3 efflux regulators; inhibition, % at 9.4 µM; 310,000 tested, 0.32% active; AID 504621;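 active = every replicate shows inhibition above about 80%, whatever the replicate mean, limit read from the data; inconclusive = mean inhibition reaches the set limit but some replicate falls short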;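 also: 0% = DMSO neutral controls and 100% = 20 µM radicicol positive controls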
NALP1 yeast inh: inhibitors of NALP1 inflammasome in yeast; S. cerevisiae NALP1/ASC/caspase-1 growth, X-gal OD620, 72 h; inhibition, % at 10 µM; 280,000 tested, 0.61% active; AID 2071; in the data active = inhibition mostly above about 24%, no sharp cut-off; inactive = mostly below about 32%
TIM10 conf: TIM10 yeast growth inhibition, confirmed. shares compounds with TIM10 inh. 4,600 tested, 63% active. AID 463215. inhibition, % at 10 µM. S. cerevisiae tim10 strain growth, BacTiter-Glo luminescence, 24 h;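 active = inhibition of yeast growth at or above a set limit in either of two replicates at 10 µM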;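 also: this counterscreen used the strain with wild-type TIM10; 0% = yeast with DMSO and 100% = medium wells lacking yeast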
* hit, by the source's call; ? = inconclusive; . = not tested or not shown. Sampled rows, rich in hits. Any-hit rate of the full collection: about 4.8%.

SMILES	TIM10 inh	tim23-1 inh	tim10-1 inh	SKKanGAS inh	PfHsp90 yeast 2	NALP1 yeast inh	TIM10 conf
Cc1nnc(NC(=O)c2c(-c3ccccc3Cl)noc2C)s1	4	5	-1	9	-19	-3	.
Cc1ccc(-n2c(C)cc(/C([O-])=C(/C(=S)Nc3ccc(F)c(Cl)c3)[n+]3ccccc3)c2C)cc1	41*	-15	10	22	.	7	-17
FC(F)Oc1ccc(NC(=S)NC23CC4CC(CC(C4)C2)C3)cc1	52*	44	17	25	-2	5	35*
COc1cc(C(=O)NCCNC(=O)C2CCCNC2=O)cc(OC)c1OC (stereo unspecified)	40*	11	10	-8	24	-2	-12
COc1ccc(CN=Cc2[nH]c3ccc(Br)c(Cl)c3c2O)cc1	41*	14	10	11	10	31	19
O=C(C1=C[C@@H](c2ccc(C(F)(F)F)cc2)C[C@@H](OCCCCO)O1)N1CCOCC1	-5	-5	-5	2	-5	-6	.
COc1ccc(C/C(N)=N/OC(=O)Cc2ccccc2)cc1	52*	30	36	9	.	-2	28
COc1ccc(NC(=O)CC2(Cc3ccccc3)CCOC(C)(C)C2)cc1 (stereo unspecified)	6	38	20	-1	-5	13	.
CN(C)CCCNc1cc(C(C)(C)C)nc2c(-c3ccc(Cl)cc3)cnn12	55*	-17	-15	75*	27	24	60*
S=c1nc(-c2ccccc2)n(Cc2ccco2)c2c1CCCC2	.	.	.	.	.	-9	.
Cc1ccc2c(c1)Cc1nc3ccccc3nc1-2	46*	42	19	15	-64	41	51*
COC(=O)C1=C(C)N(c2ccc(C)cc2)/C(=C/c2cccs2)C1=O	43*	34	38	0	.	31	32*
CC1=CC(C)(C)NC(=S)N1c1cc(C)cc(C)c1	45*	29	33	-2	8	2	22
COc1ccc(C(C)=O)cc1CSc1nc(C)cc(C)n1	-9	12	28	6	4	6	.
COc1ccc(NC(=O)/C(C#N)=C/c2ccc(Sc3nncn3C)c([N+](=O)[O-])c2)cc1	54*	47	30	-6	-5	-23	29
Cc1ccc(OCCNc2ccc(C(F)(F)F)cc2[N+](=O)[O-])cc1	1	7	3	-5	-38	21	.
Cc1ccc(N(CC(=O)N(C)Cc2ccccc2)S(C)(=O)=O)cc1C	-5	9	20	-1	8	-22	.
CCN1C(=O)N/C(=C/c2cc(C)n(Cc3ccccc3)c2C)C1=O	95*	-3	17	14	-6	10	-10
Cc1cc(C)n(/N=C\c2c(O)ccc3ccccc23)c(=O)c1C(N)=O	14	27	25	0	.	22	.
Cc1ccccc1OCCn1cnc2cc([N+](=O)[O-])ccc2c1=O	42*	28	35	7	-69	1	1
CCOC(=O)c1cc2c(ccc3ccccc32)oc1=O	47*	26	22	-1	-19	-21	49*
CCOc1ccccc1NC(=O)COC(=O)COc1c(Cl)cc(Cl)c2ccc(C)nc12	9	4	10	15	-8	.	.
COc1ccc(C(c2c(C)[nH]n(-c3ccccc3)c2=O)c2c(C)[nH]n(-c3ccccc3)c2=O)cc1OC	22	36	37	26	9	24	.
Cc1nc([N+](=O)[O-])c(Sc2nc3ccccc3n2C)n1Cc1ccccc1	40*	37	33	20	1	25	42*
Cc1ccsc1/C=N/NC(=O)c1ccc(Cn2cc(Br)cn2)o1	-11	-9	-12	-9	-13	30	.
SMILES	TIM10 inh	tim23-1 inh	tim10-1 inh	SKKanGAS inh	PfHsp90 yeast 2	NALP1 yeast inh	TIM10 conf
CN(C)c1ccc(N=C/C=C2\N(C)c3ccccc3C2(C)C)cc1	-15	-20	-12	1	70	17	.
CC(C)CN1C(=O)C(=O)N(CC(=O)Nc2cc(Cl)ccc2Oc2ccccc2)C1=O	43*	28	35	14	.	-3	39*
Clc1ccc(SCc2cc(-c3ccccc3)on2)cc1	-2	-2	1	4	1	20	.
COc1ccc(/C=C2\CCc3ccccc3C2=O)cc1OC	19	38	33	6	-20	-3	.
CS(=O)(=O)c1nc(-c2ccccc2)c(-c2ccccc2)[nH]1	-14	-14	-38	-7	26	18	.
Cc1cccc(NC(=S)N=Nc2c(O)[nH]c3ccccc23)c1	41*	38	34	97*	-51	20	37*
CCOc1ccc(-c2nc3n(c(=O)c2C#N)CCCS3)cc1	97*	11	26	58*	-15	4	16
Clc1c(-c2ccccc2)nc2ccccn12	97*	6	2	-6	4	6	6
Cc1ccc(CN2C(=O)C(C)(C)Oc3ccc(C(=O)N4CCCCC4)cc32)cc1	45*	9	23	4	34	8	4
COc1ccc(-c2sc3ccccc3c2-c2ccc(O)cc2)cc1	35	35	-11	.	?	.	.
O=C(Nc1ccc2oc(-c3ccccc3)nc2c1)c1ccc2c(c1)OCCO2	46*	50	32	17	24	-3	52*
CCOc1ccc(C2=NNC(c3cccnc3)=Nc3ccc(OC)cc32)cc1	51*	11	14	-5	3	-1	31
CCOc1ccc(C(=O)O/N=C(\N)c2ccccn2)cc1	42*	38	38	7	43	22	36*
c1ccc(Cc2nn3c(C4COc5ccccc5O4)nnc3s2)cc1 (stereo unspecified)	10	41	-19	-4	-15	25	.
O=C(O)c1cccc(-n2cc(-c3cccc(C(F)(F)F)c3)cn2)c1	4	13	11	8	31	-9	.
Cc1cc(C)n(-c2ccc(C(=O)Nc3ccc(C)c(S(=O)(=O)N(C)C)c3)cc2)n1	19	20	15	-3	-18	6	.
CC1=C(C(N)=O)C(c2ccc(Cl)cc2)n2nc(CCCO)nc2N1 (stereo unspecified)	7	13	37	-1	7	0	.
O=C(/C=C/c1ccccc1Br)c1ccc2c(c1)OCO2	2	28	5	-15	0	-2	.
CCCCCCCCCOC(=O)C1N2C(=O)[C@@H](NC(=O)COc3ccccc3)[C@H]2SC1(C)C (stereo partly specified)	4	9	13	27	.	.	.
Cc1ccc(N=Nc2c(O)[nH]c(=O)[nH]c2=O)cc1S(=O)(=O)Nc1ccc(Br)cc1	-9	-10	-1	.	-6	.	.
CCOC(=O)c1c(-c2ccc(C)s2)csc1NC(=O)c1cccs1	0	11	3	4	-29	16	.
COc1ccc(NC(=S)NCCC(c2ccccc2)c2ccccc2)c(OC)c1	45*	13	23	18	-16	.	31*
CC(C)c1ccccc1OCC(O)CN1CCN(S(=O)(=O)c2ccc([N+](=O)[O-])cc2)CC1 (stereo unspecified)	40*	39	35	10	-6	-7	52*

Screening data as filed in PubChem BioAssay.
